Source: PubChem
This excerpt belongs to a sample that is enriched for hits.
Pf Dd2 inh = inhibitors of Plasmodium falciparum Dd2 growth; Potency, µM (top dose mostly 28.9 µM), actives largely listed as inhibitors; hit rate 4.3% among 120,000; P. falciparum Dd2 growth, SYBR Green, 72 h; AID 1347417; active = well fitted inhibition curve with a large enough effect; note: nearly all actives have a fitted effect of over 65% in size
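Readout: SYBR Green fluorescence, 485 nm excitation, 535 nm emission, after ~16 h lysis at 37C. Before that, Dd2-infected red cells (2.5% hematocrit) grew 72 h with compound, 29 uM top final concentration.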
Numbers stand for hits; – = inactive; [ ] = another dose, or the depositor's remark.

SMILES	Pf Dd2 inh
COc1cccc(Cn2nnc(C(=O)Nc3cc(C)ccc3C)c2N)c1	–
O=C(Nc1ccc(-c2nnc3n2CCCC3)cc1)c1cc(C2CC2)[nH]n1	–
COc1ccc(N2CCN(C(=O)CN3CC4CC(C3)[C@H]3CCCC(=O)N3C4)CC2)cc1 (stereo partly specified)	–
CC(C)N1CCN(C2CCN(c3ccc4c(c3)CCC4)CC2)CC1CCO (stereo unspecified)	–
Cc1cccc2oc(CNC(=O)C(c3cccnc3)N3CCOCC3)nc12 (stereo unspecified)	–
O=C(NC1CCS(=O)(=O)C1)C1CCN(c2cnn(Cc3ccccc3)c(=O)c2)C1 (stereo unspecified)	–
O=C(OCc1ccccc1)N1CCOCC12CCN(Cc1ccncc1)CC2	–
CN1CC2(CCN(C(=O)c3ccccc3F)CC2)CC(c2ccccc2)C1=O (stereo unspecified)	–
CNC(=O)CCC1CCCN(S(=O)(=O)c2cccc(F)c2)C1 (stereo unspecified)	–
COc1ccc(OCc2nc3ccccc3n2Cc2ccc(C(C)(C)C)cc2)cc1	11.2µM
O=C(N[C@H]1CCN2C(=O)c3cc(/C=C/c4ccccc4)ccc3NC(=O)[C@H]12)c1cnccn1	–
O=C(NCCc1cccc(Oc2ccccc2)c1)[C@H]1CCC[C@H](O)C1	–
Cc1ccc(C)c(CN2C(=O)c3ccccc3S(=O)(=O)c3ccc(C(=O)N4CCN(c5ccccc5)CC4)cc32)c1	5.6µM
COc1ccc2sc(N(Cc3cccnc3)C(=O)COc3ccccc3)nc2c1	–
Cc1ccc(C)c(CN2CCC(CNC(=O)c3occc3C)C2)c1 (stereo unspecified)	–
CC(C)N1C[C@H](O)C[C@H]1c1nnc2n1CCN(C(=O)Cc1ccccc1)CC2	–
CCc1ccccc1NC(=O)c1cc(S(=O)(=O)NC2CCCC2)ccc1F	–
Cc1cccc(NC(=O)C2(C)CCCCC(=O)N2)c1 (stereo unspecified)	–
Cc1cccc(CC(=O)NCCC2CCN(C(=O)Nc3ccccc3)CC2)c1	–
Cc1ccc(C(=O)N2CCC([C@@H]3CNC[C@H]3CO)CC2)cc1F	–
CCN(CC)S(=O)(=O)c1ccc(OC)c(NC(=O)c2sc3ccccc3c2Cl)c1	–
O=C(NCC(F)(F)F)c1cc(C2CC2)nc2onc(C3CCCNC3)c12 (stereo unspecified)	–
O=C(CCC1CCCN(Cc2ccc3nonc3c2)C1)N1CCOCC1 (stereo unspecified)	–
COc1ccc(Cn2c(C(=O)O)c(CNC3CCC(C)CC3)c3ccc(C)cc32)cc1 (stereo unspecified)	–
CCc1cccc(-n2c(=O)c3cccnc3n2CC(=O)Nc2ccc(F)c(C)c2)c1	1.3µM
SMILES	Pf Dd2 inh
O=C(NC1CCN(Cc2ccccc2)CC1)C1CCCN(c2cnn(Cc3ccccc3)c(=O)c2)C1 (stereo unspecified)	–
O=C(C[C@@H]1CCNC[C@@H]1Cc1cc(CSc2ccccc2)on1)NCCN1CCOCC1	–
COc1ccc(CCC(=O)N2CC[C@H](CO)[C@H](NC(=O)C3CC3)C2)cc1	–
CCOCC(=O)N1CCC2(CC1)CN(C1CCC1)CC2COC (stereo unspecified)	–
Cc1c(CCNC(=O)c2ccc(Br)o2)sc2nc(-c3ccc(Cl)cc3)nn12	–
CNC(=O)N1CCCC(Cc2ncc(C)n2C(C)C)C1 (stereo unspecified)	–
O=C1CC2(CCN([S+](=O)([O-])c3ccccc3)CC2)Oc2ccccc2N1	–
Cc1nn(-c2ccc(C(C)(C)C)cc2)c(C)c1[C@@H]1C=C[C@@H](NC(=O)Nc2ccccc2)C1	–
CCOC(=O)Cn1c(=O)n(CC2CCCO2)c2nc(-c3ccccc3)nc(C(N)=O)c21 (stereo unspecified)	–
Cc1cc(S(=O)(=O)N2CCC(N(C(=O)C3CC3)C3CCOCC3)CC2)ccc1Cl	–
COc1ccc(C(=O)N2CCC[C@H]2c2nc(-c3ccc(OC)c(OC)c3)no2)cc1F	–
Cc1ccccc1CN1CCCC(CCNS(=O)(=O)C2CC2)C1 (stereo unspecified)	10µM
O=c1[nH]c(N2CCOCC2)nc2c1CCN(Cc1cccc(Cl)c1)CC2	–[5.79 µM]
Cc1ccc2c(c1)N1C(=O)OC[C@@H]1CCN(C(=O)COCc1ccccc1)C2	–
Cc1cc2c(c(=O)n(-c3ccccc3)c(=O)n2CC(=O)Nc2ccc3c(c2)OCO3)n1C	–
O=C(NCC1CC1)c1ccc2c(c1)C1(CCN(CC3CC3)C1)CN2Cc1ccccc1 (stereo unspecified)	–
COc1ccccc1CN1CC[C@H](c2nc3ccc(C(F)(F)F)cc3[nH]2)C1	8.9µM
CCc1ccc(C(=O)N2CCC(c3n[nH]c(=O)n3Cc3ccc(F)cc3)CC2)cc1	–
NCCc1cccc(CN2CCC(Oc3cccc(F)c3)CC2)c1	10µM
Cn1cc(S(=O)(=O)c2ccccc2)c(=O)c2cc(F)c(N3CCCCCC3)cc21	8.91µM
O=C1N(C2CCCCC2)C[C@H]2CN(Cc3cccc(OC(F)(F)F)c3)CCN12	–
COc1ccc(CCN2C(=O)c3[nH]nc(-c4ccccc4O)c3C2c2ccc(OC)cc2)cc1 (stereo unspecified)	10µM
CC(C)(C)C(=O)Nc1nc2c(s1)C[C@@H]1[C@](C)(CO)[C@H](O)CC[C@@]1(C)[C@@H]2CC(=O)NCCN1CCOCC1	–
O=C(Nc1ccc2ncnc(N3CCCCC3)c2c1)c1cc(F)ccc1F	–
CC(C)C(=O)N1Cc2ccccc2CC2(CCCN(CC3CCCCC3)C2)C1 (stereo unspecified)	0.25µM
SMILES	Pf Dd2 inh
CC(=O)c1cc(CN2CCC3(CC2)C(C(=O)O)CC(=O)N3C)n(C)c1 (stereo unspecified)	–
CCC1Oc2ccc(NC(=O)c3ccccc3F)cc2CN(CCc2ccc(OC)c(OC)c2)C1=O (stereo unspecified)	1.8µM
Cc1[nH]cnc1CN1CCNc2cc(Nc3ccccc3)ncc2C1	–
CN(CC1CCOCC1)C(=O)Nc1cc(F)c(F)c(F)c1	–
CCOC(=O)c1c(NC(=O)CSc2cn(CCNC(=O)c3ccc(OC)cc3)c3ccccc23)sc2c1CCC2	12.6µM
COc1ccc(-c2ccc(NS(=O)(=O)c3cccc(C)c3)cc2)nn1	–
O=C(CN1CCSc2ccccc21)N1CCN(c2cccc(Cl)c2)CC1	–
Cc1ccc(C)c(NC(=O)Cn2cc(C(=O)c3ccc(Cl)cc3)c(=O)c3ccc(C)nc32)c1	–
Cc1ccccc1C(=O)N1CCc2nc(C3CC3)nc(-c3ccc(O)cc3)c2CC1	8.9µM
O=C(Nc1nc2c(s1)CCC2)C1CC(=O)N(c2n[nH]c3ccccc23)C1 (stereo unspecified)	–
COCC(c1ccccn1)N(C)C(=O)c1cc(S(N)(=O)=O)ccc1F (stereo unspecified)	–
CCN(CC)c1ccc(C2C(C(N)=O)=C(C)Nc3ncnn32)cc1 (stereo unspecified)	–
CN1[C@@H](CCC(=O)Nc2ccccc2)CNC(=O)[C@@H]2[C@H]1CCN2Cc1ccc(C(F)(F)F)cc1	–
Cc1ccc(C)c(C(=O)N2CCC(c3n[nH]c(=O)n3-c3ccccc3)CC2)c1	–
COc1ccccc1N1CCN(C(=O)CN2C(=O)NC3(CCC(C)CC3)C2=O)CC1 (stereo unspecified)	–
O=C(c1cc(F)ccc1Cl)N1CCC2(CC1)CC(O)CCO2 (stereo unspecified)	–
Cc1sc2ccn(C)c(=O)c2c1C(=O)NCc1cccc(F)c1	–
Cc1nc(C)c(C(=O)N2CC(Oc3ccccc3-c3nc(C4CC4)no3)C2)s1	–
CC1=C[C@@H](CNC(=O)C2CCCCC2)[C@H](C(C)C)C[C@H]1Cc1nc2ccc(C)cc2[nH]1	11.2µM
